PubChem BioAssay (Tox21)
Inconclusive results are not listed. The source made the active and inactive calls. The call rests on the fitted dose curve.

Each compound was assayed against D(2) dopamine receptor (Homo sapiens) (UniProt P14416) (assay: Dopamine D2 receptor (DRD2) small molecule agonists, cell-based qHTS assay (AID 1963594; further: nearly all actives have a fitted effect of over 35% in size)). Conditions: HEK293-DRD2 cAMP HTRF, agonist mode, 30 min; series mostly up to 92.4 µM; activation: at the top concentration.
Text: National Center for Advancing Translational Sciences [NCATS]
Division of Preclinical Innovation [DPI]
U.S. Environmental Protection Agency [EPA]
National Institutes of Environmental Health Sciences [NIEHS]
National Toxicology Program [NTP]
U.S. Food and Drug Administration [FDA]
DRD2 is the D2 subtype of the dopamine receptor, which is coupled to Gi subtype of G protein-coupled receptor. This G protein-coupled receptor inhibits adenylyl cyclase activity. The DRD2-HEK293 cell line stably expressing D2 dopamine receptor can be used for screening agonists and antagonists of interactions between D2 and its ligands. The Hek293-DRD2 cAMP assay is based on HTRF technology. It measures changes of cAMP accumulation in response to Gi coupled GPCR activation or inhibition.
Tox21 Assay Protocol Summary:
DRD2-Hek293 cells were dispensed at 600 cells/3uL/well in 1536-well white plates using a Multidrop Dispenser. After the assay plates were incubated at a 37 C/5% CO2 incubator for 24 h, 1 uL of Ro20-1724 at final concentration of 0.1 mM was transferred to the assay plate by a Flying Reagent Dispenser. Following Ro20-1724 addition, 23 nL of compound dissolved in DMSO, positive controls or DMSO only was added to the assay plates via Wako pintool station. The assay plates were incubated at room temperature for 10 min. Next, 1 uL of NKH477 at 200nM was added into the plates. After the assay plates were incubated at room temperature for an additional 30 min, 2.5 ul/well of cAMP-d2 and 2.5 ul/well of anti-cAMP-cryptate were added respectively into the assay plates using a Flying Reagent Dispenser. The plates were incubated at room temperature for 1 h. The fluorescence intensity in the plates was measured at 340 nm excitation and 665 & 620 nm emission by an Envision plate reader.
On the % scale 0 is the no-effect control and ±100 the full control effect.

Sequence of D(2) dopamine receptor (Homo sapiens) (P14416 whole entry, looked up): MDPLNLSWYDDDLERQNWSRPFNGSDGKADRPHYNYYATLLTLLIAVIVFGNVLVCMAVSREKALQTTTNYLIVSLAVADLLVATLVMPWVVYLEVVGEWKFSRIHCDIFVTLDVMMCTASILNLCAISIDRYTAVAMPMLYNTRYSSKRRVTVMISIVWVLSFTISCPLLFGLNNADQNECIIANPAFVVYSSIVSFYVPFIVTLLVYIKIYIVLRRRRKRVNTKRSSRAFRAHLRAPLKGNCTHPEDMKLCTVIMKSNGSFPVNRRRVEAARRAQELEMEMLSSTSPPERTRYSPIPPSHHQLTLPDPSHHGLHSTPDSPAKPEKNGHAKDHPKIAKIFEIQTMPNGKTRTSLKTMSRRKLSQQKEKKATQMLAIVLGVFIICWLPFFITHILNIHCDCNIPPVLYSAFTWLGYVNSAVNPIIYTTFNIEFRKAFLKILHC

Structure (SMILES)	activation	Potency
CCCCCCCC/C=C/CCCOC(C)=O	-3.37% (inactive)	
CCCCCCCCCCCCCOC(=O)CCSCCC(=O)OCCCCCCCCCCCCC	5.42% [at 19 µM] (inactive)	
CCN(CC)CCCC(C)Nc1ccnc2cc(Cl)ccc12 (stereo not given)	-2.86% [at 8.39 µM] (inactive)	
COc1ccc2cc([C@H](C)C(=O)O)ccc2c1		inactive
CN1CC(=O)N2[C@H](c3ccc4c(c3)OCO4)c3[nH]c4ccccc4c3C[C@@H]2C1=O	6.26% [at 42.5 µM] (inactive)	
CCOc1ccc(OCC)c(Cl)c1	-3.81% (inactive)	
Fc1ccc(C(c2ccc(F)cc2)N2CCNCC2)cc1	-7.3% [at 42.5 µM] (inactive)	
CC(CCO)CCCC(C)(C)O (stereo not given)	-13.3% (inactive)	
CCOc1nc2cccc(C(=O)OC(C)OC(=O)OC3CCCCC3)c2n1Cc1ccc(-c2ccccc2-c2nn[nH]n2)cc1 (stereo not given)	-15.3% (inactive)	
O=C1Cc2cc(CCN3CCN(c4nsc5ccccc45)CC3)c(Cl)cc2N1	0.283% [at 42.5 µM] (inactive)	
Cc1ccc(NC(=O)c2ccc(CN3CCN(C)CC3)cc2)cc1Nc1nccc(-c2cccnc2)n1	-18.9% [at 42.5 µM] (inactive)	
O=Cc1ccc(Cl)c([N+](=O)[O-])c1	-0.638% (inactive)	
CCCC(C)C(=O)O (stereo not given)	-2.12% (inactive)	
COC(=O)C1=C(C)NC(C)=C(C(=O)OCCc2ccc(N3CCN(C(c4ccccc4)c4ccccc4)CC3)cc2)C1c1cccc([N+](=O)[O-])c1 (stereo not given)	17.2% [at 42.5 µM] (inactive)	
NC(N)=N/N=C/c1c(Cl)cccc1Cl	11.7% [at 42.5 µM] (inactive)	
CC(=O)Nc1ccccc1O	-1.96% (inactive)	
O=C=NC1CCC(CC2CCC(N=C=O)CC2)CC1 (stereo not given)	8.67% (inactive)	
O=C(CN1CCNCC1)NC1CCCCC1	-0.416% [at 42.5 µM] (inactive)	
C=C1c2cccc(O)c2C(O)=C2C(=O)[C@]3(O)C(O)=C(C(N)=O)C(=O)[C@@H](N(C)C)[C@@H]3[C@@H](O)[C@H]12	2.2% [at 42.5 µM] (inactive)	
COC(=O)c1ccc(C(=O)O)cc1	-1.49% (inactive)	

Structure (SMILES)	activation	Potency
c1cc(C(c2ccc(OCC3CO3)cc2)c2ccc(OCC3CO3)cc2)ccc1OCC1CO1 (stereo not given)	1.58% (inactive)	
CCCCN(CCCC)CCC(O)c1cc2c(Cl)cc(Cl)cc2c2cc(C(F)(F)F)ccc12 (stereo not given)	-7.24% [at 42.5 µM] (inactive)	
CC(C)NC(=O)c1ccc(C=O)cc1	2.45% [at 42.5 µM] (inactive)	
C=CCOC(=O)CCC1CCCCC1	-9.98% (inactive)	
CCCCNCCCC	-0.315% (inactive)	
CC(C)(C)CC(C)(C)c1ccc(OCCO)cc1	-7.24% (inactive)	
O[C@@H](c1cc(C(F)(F)F)nc2c(C(F)(F)F)cccc12)[C@H]1CCCCN1	6.67% [at 42.5 µM] (inactive)	
Cc1ccc(NC=O)c(C)c1	-2.6% (inactive)	
CC(C)CC(C)(C)C	0.46% (inactive)	
OCCC1CCCCN1 (stereo not given)	-14.1% (inactive)	
CC1=C(C(=O)O)N2C(=O)[C@@H](NC(=O)[C@H](N)C3=CCC=CC3)[C@H]2SC1	-4.57% [at 42.5 µM] (inactive)	
CCC1(c2cnc[nH]2)Cc2ccccc2C1	14.4% [at 42.5 µM] (inactive)	
NCCCOCCOCCOCCCN	-11.4% (inactive)	
CCCCNC1CC(C)(C)NC(C)(C)C1	4.09% (inactive)	
CSCC[C@H](NC(=O)[C@H](Cc1c[nH]c2ccccc12)NC(=O)CCNC(=O)OC(C)(C)C)C(=O)N[C@@H](CC(=O)O)C(=O)N[C@@H](Cc1ccccc1)C(N)=O	-0.337% [at 42.5 µM] (inactive)	
Cc1ccccc1N=C(N)N=C(N)N	-4.73% (inactive)	
Clc1ccc(Nc2nnc(Cc3ccncc3)c3ccccc23)cc1	-13.7% [at 42.5 µM] (inactive)	
C#CC(O)C(CC)CCCC (stereo not given)	1.78% (inactive)	
CCCCCCC(=O)c1ccccc1	-0.782% (inactive)	
O=C(c1ccccc1)c1ccc(O)cc1	3.05% (inactive)	
